Reference: PubChem BioAssay AID1159580 (chemical genetic matrix, 2015)
In all, about 5,500 compounds went through this assay and about 2,000 (36%) were called active. Not shown: some 18% with an inconclusive outcome. No stated cut-off is given here; in the data, active means normalized growth mostly below about 0.91 (no sharp cut-off); inconclusive means no clear call, values can overlap the other calls; inactive means mostly above about 0.92. This is one part of the list.

Assay: chemical genetic growth profiling, strain panel (AID 1159580);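 further: tested at 20 µM; growth read once vehicle control cultures reached saturation at 30 °C; 1 = growth at the plate median or of vehicle wells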
Conditions: growth OD

Measured: normalized growth

CC1=C2C(O)C(=O)OC3CC4C(C)(C)C(=O)C=C[C@]4(C)C(CC1)[C@]23C (some centres not stated)
inactive: S. cerevisiae deletion strains, locus YJR043C, strain POL32, stronger effect = lower value 1.01 | S. cerevisiae deletion strains, locus YJR066W, strain TOR1, stronger effect = lower value 0.967 | S. cerevisiae deletion strains, locus YJR075W, strain HOC1, stronger effect = lower value 1.03 | S. cerevisiae deletion strains, locus YKL009W, strain mrt4, stronger effect = lower value 1.03 | S. cerevisiae deletion strains, locus YKL068W, stronger effect = lower value 1.01 | S. cerevisiae deletion strains, locus YKL085W, strain MDH1 (second series), stronger effect = lower value 1 | S. cerevisiae deletion strains, locus YKL085W, strain MDH1, stronger effect = lower value 1 | S. cerevisiae deletion strains, locus YKL160W, strain elf1, stronger effect = lower value 1 | S. cerevisiae deletion strains, locus YKR001C, strain vps1, stronger effect = lower value 0.996 | S. cerevisiae deletion strains, locus YKR026C, strain gcn3, stronger effect = lower value 1.01 | S. cerevisiae deletion strains, locus YKR091W, strain srl3, stronger effect = lower value 1.01 | S. cerevisiae deletion strains, locus YLL001W, strain dnm1, stronger effect = lower value 0.992 | S. cerevisiae deletion strains, locus YLL026W, stronger effect = lower value 1.01 | S. cerevisiae deletion strains, locus YLL041C, strain sdh2, stronger effect = lower value 1.02 | S. cerevisiae deletion strains, locus YLR027C, strain aat2, stronger effect = lower value 1 | S. cerevisiae deletion strains, locus YLR039C, strain RIC1, stronger effect = lower value 1.15 | S. cerevisiae deletion strains, locus YLR058C, strain SHM2, stronger effect = lower value 1.03 | S. cerevisiae deletion strains, locus YLR102C, strain apc9, stronger effect = lower value 1.02 | S. cerevisiae deletion strains, locus YLR113W, strain HOG1, stronger effect = lower value 0.984 | S. cerevisiae deletion strains, locus YLR221C, strain rsa3, stronger effect = lower value 1.03 | S. cerevisiae deletion strains, locus YLR258W, strain gsy2, stronger effect = lower value 1.01 | S. cerevisiae deletion strains, locus YLR262C, strain YPT6 (second series), stronger effect = lower value 1.06 | S. cerevisiae deletion strains, locus YLR268W, strain sec22, stronger effect = lower value 1.02 | S. cerevisiae deletion strains, locus YLR320W, strain mms22, stronger effect = lower value 1.01 | S. cerevisiae deletion strains, locus YLR342W, strain FKS1 (second series), stronger effect = lower value 1.03 | S. cerevisiae deletion strains, locus YLR342W, strain FKS1, stronger effect = lower value 1.01 | S. cerevisiae deletion strains, locus YLR357W, strain rsc2, stronger effect = lower value 1.02 | S. cerevisiae deletion strains, locus YLR370C, strain arc18, stronger effect = lower value 1 | S. cerevisiae deletion strains, locus YLR371W, strain rom2, stronger effect = lower value 0.985 | S. cerevisiae deletion strains, locus YLR384C, strain iki3, stronger effect = lower value 1.02 | S. cerevisiae deletion strains, locus YLR418C, strain cdc73, stronger effect = lower value 1.07 | S. cerevisiae deletion strains, locus YML016C, strain PPZ1, stronger effect = lower value 1.02 | S. cerevisiae deletion strains, locus YML032C, strain rad52, stronger effect = lower value 1 | S. cerevisiae deletion strains, locus YML120C, strain ndi1, stronger effect = lower value 1 | S. cerevisiae deletion strains, locus YML124C, strain tub3, stronger effect = lower value 1.01 | S. cerevisiae deletion strains, locus YMR058W, strain fet3, stronger effect = lower value 1.01 | S. cerevisiae deletion strains, locus YMR078C, strain ctf18, stronger effect = lower value 1.02 | S. cerevisiae deletion strains, locus YMR125W, strain sto1, stronger effect = lower value 1.01 | S. cerevisiae deletion strains, locus YMR129W, stronger effect = lower value 1.01 | S. cerevisiae deletion strains, locus YMR205C, strain PFK2, stronger effect = lower value 1 | S. cerevisiae deletion strains, locus YMR223W, strain ubp8, stronger effect = lower value 1.01 | S. cerevisiae deletion strains, locus YMR231W, strain pep5, stronger effect = lower value 1.01 | S. cerevisiae deletion strains, locus YMR307W, strain GAS1, stronger effect = lower value 1.03 | S. cerevisiae deletion strains, locus YNL067W, strain RPL9B, stronger effect = lower value 1.05 | S. cerevisiae deletion strains, locus YNL071W, strain lat1, stronger effect = lower value 0.999 | S. cerevisiae deletion strains, locus YNL128W, strain TEP1, stronger effect = lower value 1.02 | S. cerevisiae deletion strains, locus YNL183C, strain NPR1, stronger effect = lower value 0.978 | S. cerevisiae deletion strains, locus YNL209W, strain ssb2, stronger effect = lower value 1.01 | S. cerevisiae deletion strains, locus YNL233W, strain BNI4, stronger effect = lower value 1.06 | S. cerevisiae deletion strains, locus YNL248C, strain rpa49, stronger effect = lower value 1.01 | S. cerevisiae deletion strains, locus YNL250W, strain rad50, stronger effect = lower value 1.03 | S. cerevisiae deletion strains, locus YNL271C, strain bni1, stronger effect = lower value 1.02 | S. cerevisiae deletion strains, locus YNL298W, strain CLA4, stronger effect = lower value 1 | S. cerevisiae deletion strains, locus YNL307C, strain MCK1, stronger effect = lower value 1.03 | S. cerevisiae deletion strains, locus YNL322C, strain KRE1 (second series), stronger effect = lower value 1.04 | S. cerevisiae deletion strains, locus YNR049C, strain mso1, stronger effect = lower value 1.01 | S. cerevisiae deletion strains, locus YNR052C, strain pop2, stronger effect = lower value 1.04 | S. cerevisiae deletion strains, locus YOL012C, strain htz1 0.949 | S. cerevisiae deletion strains, locus YOL147C, strain pex11, stronger effect = lower value 1.01 | S. cerevisiae deletion strains, locus YOR001W, strain rrp6, stronger effect = lower value 1.01 | S. cerevisiae deletion strains, locus YOR061W, strain CKA2, stronger effect = lower value 1.01 | S. cerevisiae deletion strains, locus YOR069W, strain VPS5, stronger effect = lower value 1.01 | S. cerevisiae deletion strains, locus YOR070C, strain gyp1, stronger effect = lower value 1.02 | S. cerevisiae deletion strains, locus YOR080W, strain dia2, stronger effect = lower value 1.02 | S. cerevisiae deletion strains, locus YOR083W, strain WHI5, stronger effect = lower value 1.01 | S. cerevisiae deletion strains, locus YOR106W, strain vam3, stronger effect = lower value 0.983 | S. cerevisiae deletion strains, locus YOR136W, strain idh2, stronger effect = lower value 1.03 | S. cerevisiae deletion strains, locus YOR144C, strain elg1, stronger effect = lower value 1.01 | S. cerevisiae deletion strains, locus YOR184W, strain ser1, stronger effect = lower value 1.01 | S. cerevisiae deletion strains, locus YOR231W, strain MKK1, stronger effect = lower value 1.03 | S. cerevisiae deletion strains, locus YOR265W, strain rbl2, stronger effect = lower value 1 | S. cerevisiae deletion strains, locus YOR270C, strain vph1, stronger effect = lower value 1.05 | S. cerevisiae deletion strains, locus YOR290C, strain snf2, stronger effect = lower value 1.01 | S. cerevisiae deletion strains, locus YOR316C, strain cot1, stronger effect = lower value 1.01 | S. cerevisiae deletion strains, locus YPL051W, strain arl3, stronger effect = lower value 1.02 | S. cerevisiae deletion strains, locus YPL055C, strain LGE1, stronger effect = lower value 1.03 | S. cerevisiae deletion strains, locus YPL078C, strain atp4, stronger effect = lower value 0.998 | S. cerevisiae deletion strains, locus YPL106C, strain sse1, stronger effect = lower value 1.03 | S. cerevisiae deletion strains, locus YPL240C, strain hsp82, stronger effect = lower value 1.01 | S. cerevisiae deletion strains, locus YPL241C, strain CIN2, stronger effect = lower value 1.01 | S. cerevisiae deletion strains, locus YPL256C, strain CLN2, stronger effect = lower value 1.01 | S. cerevisiae deletion strains, locus YPR119W, strain clb2, stronger effect = lower value 1.01 | S. cerevisiae deletion strains, locus YPR141C, strain kar3, stronger effect = lower value 1.03 | S. cerevisiae deletion strains, locus YPR163C, strain tif3, stronger effect = lower value 1.02 | S. cerevisiae deletion strains, locus YPR167C, strain met16, stronger effect = lower value 1.03 | S. cerevisiae deletion strains, strain wtn01, stronger effect = lower value 0.994 | S. cerevisiae strains, strain wild type, stronger effect = lower value 1.01
